In PubChem BioAssay AID488922 (Johns Hopkins Ion Channel Center, 2010):
In all, about 310,000 compounds went through this assay and about 3,800 (1.2%) were called active.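 Rule for the calls: active = ratio B-score over 3 SD below the library mean, with starting fluorescence within 5 SD of its mean; inactive = the rest, inconclusive results apart.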 Only a selection was taken, and actives are over-represented in it overall.

Target: Potassium channel subfamily K member 9 (Homo sapiens) (UniProt Q9NPC2)
Sequence (Q9NPC2 whole entry, looked up): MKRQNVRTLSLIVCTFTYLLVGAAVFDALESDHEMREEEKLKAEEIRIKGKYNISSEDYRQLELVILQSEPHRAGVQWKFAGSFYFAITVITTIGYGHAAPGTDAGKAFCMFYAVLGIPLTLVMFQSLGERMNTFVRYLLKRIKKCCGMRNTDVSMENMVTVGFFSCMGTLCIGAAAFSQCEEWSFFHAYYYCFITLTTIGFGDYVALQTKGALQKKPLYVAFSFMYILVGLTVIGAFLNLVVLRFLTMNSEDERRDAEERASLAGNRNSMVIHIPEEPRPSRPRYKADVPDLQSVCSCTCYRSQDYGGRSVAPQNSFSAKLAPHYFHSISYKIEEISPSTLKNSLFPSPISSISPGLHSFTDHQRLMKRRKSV
Experiment: KCNK9 potassium channel inhibitors, primary screen, HEK293 cells, thallium flux (AID 488922);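 for B-score: negative B-score means less thallium flux so channel inhibition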
Conditions: HEK293 KCNK9, FluxOR thallium flux fluorescence, at 10 µM; stronger effect = lower value

| Compound | B-score |
| --- | --- |
| CC(NCC(=O)Nc1cc(Cl)cc(Cl)c1)c1ccccc1 (configuration not stated) | inactive |
| COc1cc(C)nc(N2CCCC(C(=O)NCC(C)C)C2)n1 (configuration not stated) | inactive |
| C=CCn1c(SCC(=O)c2c(N)n(C)c(=O)n(C)c2=O)nc2sc(CC)cc2c1=O | inactive |
| CC1Cc2ccccc2N1S(=O)(=O)c1ccc(Cl)nc1 (configuration not stated) | inactive |
| Cc1ccc(NS(=O)(=O)c2ccc(-c3ccc(=O)[nH]n3)o2)c(C)c1 | inactive |
| Cc1cc(C)c(C)c(S(=O)(=O)N2CCN(C(=O)c3ccc4c(=O)n5c(nc4c3)CCC5)CC2)c1C | inactive |
| O=C(Nc1ccccc1N1CCN(c2ccccc2)CC1)c1cccc(F)c1 | inactive |
| COC(=O)Nc1ncc(CN2CCCCC2)s1 | inactive |
| COc1cccc(OC)c1C(=O)Nc1nnc(C(C)C)s1 | inactive |
| CCOC(=O)C(=Cc1ccccc1OC)C(=O)OCC | inactive |
| Cc1ccc(NC(=O)CC2C(=O)N(Cc3ccccc3)C(=S)N2NC(=O)c2cccc(F)c2)c(C)c1 (configuration not stated) | inactive |
| COc1ccc(Br)cc1CN(C)CC(=O)Nc1cc(Cl)cc(Cl)c1 | inactive |
| O=C1CCN(CCCc2ccccc2)CCN1CCO | inactive |
| CC1(C)CC(=O)c2c(n(S(=O)(=O)c3ccccc3)c3ccc(NS(=O)(=O)c4ccccc4)cc23)C1 | inactive |
| CCO[C@H]1OC(C(=O)NCc2ccccc2)=C[C@@H](c2coc3ccccc3c2=O)[C@@H]1CCCO | inactive |
| COc1cccc(-c2ccc(SCC(=O)N3CCN(c4ccccc4)CC3)nn2)c1 | inactive |
| CCCCCn1c(=O)c(C(=O)OCC)c(Cl)c2ccccc21 | -8.35 (active) |
| COc1ccccc1N1CCN(c2ccc([N+](=O)[O-])nc2)CC1 | inactive |
| Cc1ccc(CN(Cc2cccnc2)C(=S)Nc2cccc(Cl)c2C)cc1 | -6.65 (active) |
| CCSC1=NCCN1C(=O)c1ccc(S(=O)(=O)N(CC)CC)cc1 | inactive |
| CCCCCCCCCCOC(=O)Cn1c(COc2cccc(OC)c2)[n+](C)c2ccccc21 | -17.1 (active) |
| C/C(=N\NC(=O)CCn1nc(C)cc1C)C(C)(C)C | inactive |
| CCC(=O)Nc1nnc(S(=O)(=O)N2CCCc3ccccc32)s1 | inactive |

| Compound | B-score |
| --- | --- |
| COc1ccccc1C(=O)NCc1nnc(SC(C)C(=O)Nc2nccs2)n1C (configuration not stated) | inactive |
| NC(=O)c1ccc(NC(=O)COC(=O)c2c3c(nc4ccccc24)/C(=C\c2ccc4c(c2)OCO4)CCC3)cc1 | inactive |
| CCC(C)c1ccc(NC(=S)N2CCCC2)cc1 (configuration not stated) | inactive |
| Brc1ccc(C2CC(c3ccccc3)=Nc3ccccc3N2)cc1 (configuration not stated) | -9.6 (active) |
| COc1ccc2[nH]c(=O)c(CN(Cc3nnnn3CCc3ccccc3)CC3CCCO3)cc2c1 (configuration not stated) | inactive |
| O=C(Oc1ccccc1C(=S)N1CCCCC1)c1cc([N+](=O)[O-])cc([N+](=O)[O-])c1 | inactive |
| Cc1ccc(S(=O)(=O)NC(C)C(=O)NCc2ccc(Cl)cc2)cc1 (configuration not stated) | inactive |
| O=C(NNc1c2ccccc2nc2ccccc12)c1cc2ccccc2cc1O | -7.49 (active) |
| Cc1ccc(N2CC(C(=O)Nc3ccc(S(=O)(=O)N4CCCC4)cc3)CC2=O)cc1C (configuration not stated) | inactive |
| CC(C)CCNC(=O)C(C)N(C(=O)Cn1nnc(-c2ccc(F)cc2)n1)C1CCCC1 (configuration not stated) | -8.61 (active) |
| CC(C)(C)NC(=O)Cn1c(SCC(=O)Nc2nccs2)nc2ccccc21 | inactive |
| O=C(Nc1ccccc1Cl)/C(Cl)=C(\Cl)S(=O)c1ccccc1 (configuration not stated) | -6.6 (active) |
| CCOc1ccc(N(C)Cc2cc(=O)oc3ccc(OC)cc23)cc1 | inactive |
| Cc1onc(-c2ccccc2Cl)c1C(=O)N(Cc1ccc(N(C)C)cc1)C(C)C | inactive |
| CC(C)(C)n1nnnc1C(c1ccc(Cl)cc1)N1CCSCC1 (configuration not stated) | inactive |
| CCOc1ccc(-n2c(SCC(=O)NC3CCS(=O)(=O)C3)nnc2-c2cccnc2)cc1 (configuration not stated) | inactive |
| COc1ccc(-c2noc(COc3ccc(Cl)c(C)c3)n2)cc1 | inactive |
| CCC[C@@H]1C[C@@]1(CCC)[C@@H](NC(=O)c1ccccc1)c1ccc(C(=O)OC)cc1 | inactive |
| O=C(CN1C(=O)/C(=C\c2ccccc2F)SC1=S)Nc1nc2ccccc2s1 | -7.2 (active) |
| CC(=O)N(C1=C(Cl)C(=O)c2ccccc2C1=O)c1ccc(C(=O)O)cc1 | -6.74 (active) |
| CC(=O)N1Cc2ccccc2CC1C(=O)O (configuration not stated) | inactive |
| CCCCCOC(=O)C1=C(C)Nc2nnnn2C1c1ccc(OC)c(OC)c1OC (configuration not stated) | inactive |
| Cn1ncc2c(N3CCCCC3)nc(NCCCO)nc21 | inactive |

| Compound | B-score |
| --- | --- |
| Cc1sc2nc(CSCC(=O)NC3CCCCC3)[nH]c(=O)c2c1C | inactive |
| O=C(Cn1nc([N+](=O)[O-])nc1Br)NC1CCCCC1 | inactive |
| COc1ccccc1C1C(C#N)=C(N)Oc2c1c(-c1ccccc1)nn2-c1ccccc1 (configuration not stated) | inactive |
| COc1ccc(C(C)=O)cc1COc1ccc(Cl)c(C)c1 | -10.5 (active) |
| CCOc1ccc(/C=N/NC(=O)CSc2ccccn2)cc1O | inactive |
| CCCCn1c(N)c(N(CC(C)C)C(=O)c2ccc(Br)o2)c(=O)[nH]c1=O | inactive |
| COc1ccc(C2NC(=O)N(C)C(C)=C2[N+](=O)[O-])cc1 (configuration not stated) | inactive |
| O=C(N/N=C/c1ccccn1)c1cccc(NC(=O)c2ccc(Cl)cc2)c1 | -8.92 (active) |
| CNc1ccc([N+](=O)[O-])cc1C(=O)O | inactive |
| O=C(Cn1nnc(N2CCCCC2)n1)c1ccc(Cl)c(Cl)c1 | inactive |
| Cc1cccc2cc(CN(Cc3ccc4c(c3)OCO4)Cc3nnnn3C3CCCC3)c(=O)[nH]c12 | inactive |
| CC(CC(=O)O)CC(=O)NNC(=O)c1cccc(Br)c1 (configuration not stated) | inactive |
| C/C=N/N(c1ccccc1)c1ccccc1 | inactive |
| Cn1c(=O)n(C)c2cc(C(=O)Nc3ccc(Br)cc3)ccc21 | inactive |
| NC(=O)C1=C[C@@H](c2csc3ccccc23)C[C@@H](OCc2ccc(CO)cc2)O1 | inactive |
| CCOC(=O)C1CCc2nc3ccccc3c(=O)n21 (configuration not stated) | inactive |
| CCOC(=O)C1CCCN(S(=O)(=O)c2ccc(-n3cnnn3)c(C)c2)C1 (configuration not stated) | inactive |
| COc1ccc(/C=N/OCc2ccccc2C#N)c(OC)c1 | inactive |
| CCOC(=O)[C@@H]1[C@H]2COc3ccc(Br)cc3[C@H]2N2C(=O)N(c3ccc(Cl)cc3)C(=O)[C@@]12C | -10.9 (active) |
| COc1cccc(-c2nn(C)c3sc(C(=O)N4CCN(c5ccccc5)CC4)cc23)c1 | -9.93 (active) |
| CCn1c(COc2cccc(OC)c2)nnc1SCC(=O)N1CCOCC1 | inactive |
| Cc1nc(-c2ccc(F)cc2)c(CC(=O)Nc2cc(S(=O)(=O)N3CCCCC3)ccc2C)s1 | inactive |
| CCOC(=O)CSc1nc2c(c(=O)n(C)c(=O)n2C)n1Cc1ccccc1F | inactive |

| Compound | B-score |
| --- | --- |
| CC1(C)C(C=C(Cl)Cl)C1C(=O)N(Cc1ccc(Cl)cc1)C1CCS(=O)(=O)C1 (configuration not stated) | inactive |
| C=CCn1c(SCC(=O)NC)nnc1C12CC3CC(CC(C3)C1)C2 | inactive |
| CC(C)(C)n1nnnc1C(c1ccc2ncccc2c1)N1CCSCC1 (configuration not stated) | inactive |
| CCOC(=O)c1nnn2c3ccccc3c(=O)n(C)c12 | inactive |
| O=C(CNCCC1=CCCCC1)Nc1ccccc1N1CCCCCC1 | -8.91 (active) |
| CC1CCCN(C(C(=O)Nc2ccc(C(C)C)cc2)c2ccc3c(c2)OCO3)C1 (configuration not stated) | -7.66 (active) |
| Cc1ccc(S(=O)(=O)N2CCN(C(=O)c3ccc(-n4cncn4)c([N+](=O)[O-])c3)CC2)cc1 | inactive |
| COc1ccc(NC(=O)c2cc3nc(-c4ccccc4)cc(C)n3n2)cc1OC | inactive |
| C=CCN(N=Nc1cccc([N+](=O)[O-])c1)c1cccc([N+](=O)[O-])c1 | -11.2 (active) |
| O=C(CN1C(=O)c2ccccc2C1=O)NCc1ccc(C(=O)O)cc1 | inactive |
| CN(CC(=O)Nc1ccc(S(=O)(=O)N2CCCC2)cc1)Cc1ccc(Cl)c(Cl)c1 | inactive |
| O=C1c2ccccc2S(=O)(=O)N1Cc1c(F)cccc1Cl | inactive |
| Cc1ccc(CN(N=Nc2nonc2N)c2nonc2N)c(C)c1 | -10.2 (active) |
| COc1ccc(-c2c(C(C)=O)c(C)nc3sc4c(=O)n(-c5ccc(C)cc5)nnc4c23)cc1 | inactive |
| Cc1cc(C)c(SCCc2ccncc2)c(C)c1 | inactive |
| CC1=C(N2CCN(c3ncccn3)CC2)CCC1=O | inactive |
| COc1ccccc1NC(=O)CSc1nc2sc(C)c(C)c2c(=O)n1Cc1ccco1 | -9.54 (active) |
| CCN(CC)CCNC(=O)c1ccc(NC(=O)c2c(F)cccc2Cl)cc1 | inactive |
| COc1ccccc1-c1nc(SC)n[nH]1 | inactive |
| O=C(Nc1ccccc1-c1ccccc1)c1ccccc1[N+](=O)[O-] | inactive |
| COC(=O)CSc1nc2ccccc2c(=O)n1Cc1ccccc1 | inactive |
| Cc1ccc(NC(=O)c2cc3ccccc3o2)cc1 | inactive |
| CCCc1cc(=O)oc2cc(OCC(=O)Nc3ccc(CN4CCOCC4)cc3)c(Cl)cc12 | inactive |

| Compound | B-score |
| --- | --- |
| Cc1nc2ccccc2nc1N/N=C/c1ccc(O)cc1O | inactive |
| Cc1cc(C)cc(OCC(=O)O/N=C(\N)Cc2ccc([N+](=O)[O-])cc2)c1 | inactive |
| CC(C)(C)SCCSC1=CC(=O)CC(c2ccccc2)C1 (configuration not stated) | inactive |
| Cc1ccc(CSc2nsc(C)c2C#N)cc1 | inactive |
| Cc1cc(=O)[nH]c(Nc2cccc(Br)c2)n1 | inactive |
| CCOc1ccccc1N1CCN(C(=S)Nc2ccc(S(N)(=O)=O)cc2)CC1 | inactive |
| CCOc1cc(C)c(Cl)cc1S(=O)(=O)n1nnc2ccccc21 | inactive |
| CCC1CCCCN1C(=S)Nc1ccc(C(C)=O)cc1 (configuration not stated) | inactive |
| CCc1cc(=O)oc2cc(OCC(=O)N3CCCc4ccccc43)ccc12 | inactive |
| COc1ccc(CCn2nnnc2C(c2ccccc2)N2CCN(C)CC2)cc1OC (configuration not stated) | inactive |
| CS(=O)(=O)N(CC(=O)Nc1ccc(Cl)c(Cl)c1)C1CCCCC1 | -7.01 (active) |
| CC[n+]1cc(C)ccc1/C=C/c1ccc(N(C)C)cc1 | -6.65 (active) |
| COc1ccc(C2Nc3ccccc3C(=O)N2Cc2ccccc2)cc1Cn1nnc2ccccc21 (configuration not stated) | -8.45 (active) |
| CC1=CC(=C(C#N)c2nc3ccccc3s2)C=C(C)N1c1ccc(F)cc1F | inactive |
| O=C(C1CC1)N1CCN=C1SCc1ccc(Cl)cc1 | inactive |
| CC1=C(C(=O)OC(C)(C)C)C(c2ccc(Br)cc2)NC(=O)N1CCCC(=O)O (configuration not stated) | inactive |
| Cc1cc(NC(=O)CSc2nc3cc(Cl)ccc3c(=O)n2Cc2ccco2)no1 | inactive |
| CN(C)c1ccc(CNC(=O)CN2C(=O)COc3ccc(S(=O)(=O)N4CCCC4)cc32)cc1 | inactive |
| COc1ccc(-c2csc3ncnc(N4CCN(S(=O)(=O)c5cccc(F)c5)CC4)c23)cc1 | inactive |
| CNC(=O)C(=O)N/N=C/c1ccccn1 | inactive |
